NPSR antag = neuropeptide S receptor (human) antagonism, cAMP; Q6W5P4; CHO-NPSR cells, cAMP TR-FRET, antagonist mode; AID 1461; Potency, µM (titrated, usually from 38.3 µM), for the others: at the top dose activity change, negative = inhibition, actives largely listed as inhibitors; hit rate 1% among 220,000; also: potency is read from the fitted curve at half-maximal effect; % is scaled to controls: 0 for no effect and ±100 for the full control effect; nearly all actives have a fitted effect of over 50% in size
Target sequence (Q6W5P4 whole entry, looked up): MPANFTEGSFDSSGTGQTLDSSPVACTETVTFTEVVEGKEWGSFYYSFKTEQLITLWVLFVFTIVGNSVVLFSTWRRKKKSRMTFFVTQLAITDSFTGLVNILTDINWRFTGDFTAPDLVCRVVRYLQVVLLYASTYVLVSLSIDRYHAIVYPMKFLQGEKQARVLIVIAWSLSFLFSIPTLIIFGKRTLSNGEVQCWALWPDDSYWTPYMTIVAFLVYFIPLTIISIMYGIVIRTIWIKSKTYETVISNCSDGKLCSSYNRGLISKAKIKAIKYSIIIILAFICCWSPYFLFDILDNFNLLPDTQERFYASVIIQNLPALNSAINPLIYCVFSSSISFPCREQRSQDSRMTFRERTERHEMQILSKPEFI
12-hLO inh = 12-hLO (ALOX12) enzyme inhibition. P18054. purified 12-hLO, xylenol orange hydroperoxide absorbance. Potency, µM (top dose mostly 57.1 µM), without a hit: at the highest dose activity change, negative = inhibition, hits mostly inhibitors. hit rate 0.12% among 150,000. AID 1452; also: potency is read from the fitted curve at half-maximal effect; % is scaled to controls: 0 for no effect and ±100 for the full control effect; nearly all actives have a fitted effect of over 55% in size
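Xylenol orange chromogenic assay: hydroperoxide from 12hLO oxidises Fe(II), giving red-shifted Fe(III)-XO absorbance. Conditions: 150 nM enzyme, 40 uM arachidonic acid, 25 mM Hepes pH 7.0, 0.01% Triton X-100, 30 min, room temperature.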
HTT aggregate = inhibitors of mutant huntingtin aggregate formation in PC12 cells. Potency, µM (series often up to 46.1 µM), for inactives: top-dose activity change, negative = inhibition, most hits filed as inhibitors. PC12 HttQ103-GFP aggregates, Acumen cytometry, 40 h. hit rate 1.1% among 220,000; also: potency is read from the fitted curve at half-maximal effect; % is scaled to controls: 0 for no effect and ±100 for the full control effect; nearly all actives have a fitted effect of over 60% in size
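Ecdysone-promoter PC12 model expressing HTT exon 1 Q103 fused to GFP, induced by tebufenozide at 100 nM final. Compounds titrated; aggregates sized 1–25 µm scored on a 488 nm laser cytometer.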
HTT ATP protect = cytoprotection in Huntington HTT-Q103 PC12 cell model. PC12 HTT-Q103 induced, cytoprotection, ATP luminescence, 40 h. Potency, µM (doses to about 56.4 µM), without a hit: cytoprotection (ATP increase), usual class: activators. hit rate 0.14% among 230,000. AID 1471; also: potency is read from the fitted curve at half-maximal effect; % of control where 0% means no effect; nearly all actives have a fitted effect of over 45% in size
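ATP quantification (ATPlite) reports survival of PC12 cells in which tebufenozide, 100 nM final, switches on Htt exon 1 with 103 glutamines linked to GFP; compounds are titrated.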
IMPase cell inh = IMPase inhibition in cells | P97697 | CHO-M1 cells, IP1 accumulation, HTRF TR-FRET ratio | inhibition (IP1 accumulation), % at 46.1 µM | 120,000 tested, under 10 active | AID 901; active = well fitted curve in the direction sought with a large enough effect in the signal ratio, not every such curve was filed as active; inconclusive = small, poorly fitted or top-dose-only effect, or a change in a side signal; inactive = no such curve, though single readings can be large or run the other way; the % refers to the signal ratio;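 also: cells stimulated with carbachol in lithium chloride buffer; plate controls were DMSO basal wells for no effect and reference inhibitor wells for full effect; higher means more IMPase inhibition seen as more IP1 and lower FRET ratio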
Target sequence (P97697 whole entry, looked up): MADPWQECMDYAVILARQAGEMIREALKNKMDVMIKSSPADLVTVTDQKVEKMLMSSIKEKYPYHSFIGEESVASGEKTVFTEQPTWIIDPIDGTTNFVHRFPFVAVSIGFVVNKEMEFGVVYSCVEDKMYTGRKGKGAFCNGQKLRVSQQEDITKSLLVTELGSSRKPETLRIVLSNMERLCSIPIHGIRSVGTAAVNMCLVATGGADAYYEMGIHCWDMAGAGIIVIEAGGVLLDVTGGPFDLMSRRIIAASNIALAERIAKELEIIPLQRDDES
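Elevated IP1 in lysates lowers TR-FRET signal (665/620 ratio and 620 channel reported). Cells were CHO-M1, given carbachol (50 uM as added) plus 50mM LiCl, pH 7.4, 30 min, 37C; compounds titrated up to 46 uM; AC50 by Hill equation.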
PNC assembly inh = blocks assembly of the perinucleolar compartment; hit rate 3.1% among 140,000; PC3M PTB-GFP, PNC prevalence imaging, 16 h; active compounds read low; activity change (PNC), negative = inhibition, % at 10 µM;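 active = readout at or below -70, meaning at least 70% loss of cells showing the perinucleolar compartment, a nuclear body marking cancer cells; inconclusive = readout between -30 and a set limit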;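 also: plate controls were DMSO wells for no effect and camptothecin positive control wells for full effect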
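Compounds are pinned in duplicate onto adhered PC3M cells stably expressing GFP-tagged PTB and incubated 16 h at 37 C. Cells are then fixed, nuclei stained with Hoechst, and PNC-positive cells counted.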
The depositor's hits bear a star; ? = inconclusive; nt = no result given; ! = repeats disagree; [ ] = remark or other dose. Only some compounds are listed: those with a hit (about 3.3% of all), similar ones and a draw of the others. Unless noted, calls follow the shape of the dose curve; as a rule, active = well fitted curve in the direction sought with a large enough effect; inconclusive = small, poorly fitted or top-dose-only effect, or another doubt; inactive = no such curve, though single readings can be large; an effect the other way counts as inactive or inconclusive.

SMILES	NPSR antag	12-hLO inh	HTT aggregate	HTT ATP protect	IMPase cell inh	PNC assembly inh
O=c1c(-c2ccc(Cl)cc2)nc2cnc(N3CCNCC3)nc2n1Cc1ccc(F)cc1	nt	-4%	nt	-113%	nt	nt
CC1=NN(C(=O)c2ccc(Cn3cc(Br)c([N+](=O)[O-])n3)o2)C(O)(C(F)(F)F)C1 (stereo not drawn)	-4%	-6%	9%	nt	nt	-114*
O=C(CSc1nc(O)c(C2CCCCC2)c(=O)[nH]1)Nc1ccc(Cl)cc1	-15%[46.1 µM]	?	12%	-20%[10 µM]	6	-112*
S=c1[nH]nc(-c2ccco2)n1/N=C/c1ccccc1Cl	6%[46.1 µM]	-6%	-11%	-14%[10 µM]	-4	-20
CC(C)(C)C1CCc2c(sc(NC(=O)c3ccncc3)c2C(=O)Nc2ccccc2Cl)C1 (stereo not drawn)	nt	nt	nt	nt	9	nt
C[C@H](CC[C@@H]1OC1(C)C)C1CC[C@H]2[C@@H]3CC=C4C[C@@H](O)CC[C@]4(C)[C@H]3CC[C@]12C (stereo partly drawn)	nt	nt	nt	-2%	nt	nt
COc1cccc(-c2nnc3sc(-c4ccccc4)nn23)c1	0%[7.67 µM]	-8%	-22%	-20%	11	?
Cc1cc([N+](=O)[O-])cc(C)c1OCC(=O)N/N=C/c1ccc(OC(=O)c2ccccc2)cc1	-4%	-1%	7%	-9%[10 µM]	nt	-100*
COc1ccc(-c2cc(-c3ccccc3)c(C#N)c(=S)[nH]2)cc1	13µM*	nt	2%[9.22 µM]	4%[10 µM]	nt	nt
COc1ncc2nc(-c3cccs3)c(=O)n(-c3ccccc3)c2n1	nt	-4%	nt	-19%	nt	nt
Cn1c(SCC(=O)Nc2ccc3cn[nH]c3c2)nnc1-c1cnccn1	-23%[46.1 µM]	-4%	0%	-1%	-6	-100*
O=C(C[n+]1cc(-c2ccccc2)n2c1CCC2)N1c2ccccc2Sc2ccccc21	0%	0%	6%	24%[10 µM]	22	-119*
O=c1[nH]c2ccc(Br)cc2c(-c2ccccc2)c1CN1CCOCC1	1%[46.1 µM]	-22%	24%	-16%	-10	-90*
Cc1ccc(NC(=O)Cn2nnc3sc4c(c3c2=O)CCCC4)c(C)c1	nt	nt	nt	nt	1	nt
CC(C)Cn1[nH]c2c3c(ccc2c1=O)C(=O)c1ccccc1C3=O	-25%[46.1 µM]	5%	22µM*	-70%	?	20
COc1ccc(CNc2ncnc3c2[nH]c2ccccc23)cc1	17%[7.67 µM]	nt	14%[9.22 µM]	18%[10 µM]	nt	nt
CCOCC(=O)Nc1cccc(OC)c1	5%[46.1 µM]	-1%	-14%	13%[10 µM]	-10	-89*
COc1ccc(-n2nc(C(=O)N3CCCCC3)c3ccccc3c2=O)cc1	-13%[46.1 µM]	-3%	2.8µM*	10%	-9	-21
COc1ccccc1C1=NOC(Cn2c(NCCOCCO)nc3c2c(=O)n(C)c(=O)n3C)C1 (stereo not drawn)	7%	nt	3%[9.22 µM]	6%[10 µM]	nt	nt
CCN(CC)C(=O)N1CCn2c(nc3ccccc32)C1	-1%[46.1 µM]	-1%	?	8%[10 µM]	8	26
Cc1nc2cnc(N3CCOCC3)nc2n(Cc2ccc(F)cc2)c1=O	nt	nt	nt	-37%	nt	nt
O=C(Nc1ccc2c(c1)OCO2)C1CCCN1C(=O)OCc1ccccc1 (stereo not drawn)	17%[46.1 µM]	-6%	-3%	-13%[10 µM]	3	-127*
Cc1[nH]c2ccc(F)cc2c1CCN(Cc1cccnc1)C(=S)Nc1ccc(F)cc1	10µM*	nt	10%	nt	nt	nt
O=C1NC(=Nc2ccc(F)cc2)CS1	-3%	nt	-4%	-20%	nt	nt
COC(=O)[C@@H]1C[C@H]1[C@@H](NC(=O)c1cc(C)nn1C)c1ccccc1	nt	8%	nt	-48%	nt	nt
SMILES	NPSR antag	12-hLO inh	HTT aggregate	HTT ATP protect	IMPase cell inh	PNC assembly inh
Cc1ccc2nc(N3C(=O)C(O)=C(C(=O)c4ccco4)C3c3cccs3)sc2c1 (stereo not drawn)	7.9µM*	-16%	-8%	-15%	-17	-11
O=C(O)CN(c1ccccc1)C1SC(=O)NC1=O (stereo not drawn)	-4%[46.1 µM]	-3%	-4%	-16%	-5	18
Cc1cc(Cl)c(S(=O)(=O)NCc2ccncc2)cc1OCC(N)=O	-6%[46.1 µM]	1%	1%	-7%	2	-13
O=C(N/N=C/c1ccc(Cl)cc1Cl)c1n[nH]c2c1CCCC2	-11%	3%	-4%	nt	nt	-84*
COC(=O)c1nnn(CC(=O)NC(=O)Nc2cccc(C)c2C)c1C(=O)OC	17%	-2%	17%	nt	nt	-113*
COc1cccc2c1C(=O)c1c(O)c3c(c(O)c1C2=O)C[C@@](O)(C(=O)CO)C[C@@H]3OC1CC(N)C(O)C(C)O1 (stereo partly drawn)	nt	nt	2.5µM*	-58%	nt	nt
COc1cc(Br)c(C2CC(=O)Nc3cc(OC)c(OC)c(OC)c32)cc1OC (stereo not drawn)	nt	nt	nt	nt	2	nt
N#C/C(=N\Nc1cccc([N+](=O)[O-])c1)C(=O)c1ccc(Br)cc1	6.3µM*	nt	1.8µM*	nt	nt	nt
NC(=O)c1sc2nc3c(c(-c4ccco4)c2c1N)CCC3	-9%[46.1 µM]	-8%	4.5µM*	?	-6	?
COc1ccc(C2C(C(=O)NCc3cccnc3)c3ccccc3C(=O)N2C)cc1OC (stereo not drawn)	-5%[46.1 µM]	0%	13%	-17%	2	?
Cc1ccc(C)c(S(=O)(=O)Nc2ccc(O)c(Sc3ncn[nH]3)c2)c1	14%	nt	34%[9.22 µM]	12%[10 µM]	nt	nt
Cc1nc(=O)c(-c2ccccc2)c(C)n1-c1cccc(C(=O)O)c1	11%[46.1 µM]	-8%	4%	6%	3	-101*
COC(=O)C1(C(=O)OC)Cc2conc2[C@H]1c1ccccc1	nt	4%	nt	?	nt	nt
Cc1ccccc1C(=N)c1ccccc1Cc1cccc2ccccc12	nt	3%[11.4 µM]	nt	4%[10 µM]	nt	nt
Cc1ccc(-c2noc(CCC(=O)NC3CCN(Cc4ccccc4)CC3)n2)cc1	17%[46.1 µM]	-1%	?	-4%	6	3
CC(C)n1c(=N)c(C(=O)NCc2cccnc2)cc2c(=O)n3ccccc3nc21	nt	nt	nt	nt	-3	nt
Cc1ccc(NC(=O)c2ccccc2NS(=O)(=O)c2ccc(Cl)s2)cc1	-9%	-3%	3.2µM*	-39%[10 µM]	nt	-82*
CC1=CC(C)(C)N(S(=O)(=O)c2ccc(F)cc2)c2ccccc21	?	-2%	-13%	-55%	5	?
O=C(CCSc1ccccc1)NC1CCCCCC1	-4%	nt	5%	-4%	nt	nt
COc1ccc(CNC2CCCC2)c(OC)c1OC	2%[46.1 µM]	-3%	-17%	15%	19	-6
COc1ccc(OC)c(NS(=O)(=O)c2ccc(N3CCCC3=O)cc2)c1	?	-6%	?	-71%[10 µM]	7	-83*
Oc1cccc(NC(=S)Nc2cccnc2)c1	14%	1%	5%	-14%[10 µM]	nt	-88*
CC1CC(C)CN(CC(O)COCCOc2ccc(Br)cc2)C1 (stereo not drawn)	22%	-3%	6%	3%[10 µM]	nt	-102*

Bioassay records (PubChem BioAssay)
